Read-out in assay [1]: Transforming growth factor beta 1 (TGFb1), TGFB1 (gene 7040)
Put plainly: BSK_KF3CT_TGFb1: BioMAP Diversity Plus: KF3CT Assay for Transforming growth factor beta 1 (TGFb1) Biomarker Activity (AID 2283072). The settings on record: primary human keratinocytes with fibroblasts; actives raise or lower the signal. In a few lines:
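ELISA quantifies TGF-b1 at 24 h post-dose in a primary human skin co-culture of keratinocytes and fibroblasts, with gain or loss judged against DMSO. Parallel SRB total-protein staining flags overt cytotoxicity.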

Read-out in assay [2]: C-C motif chemokine 2 (Homo sapiens) (UniProt P13500)
Put plainly: BSK_KF3CT_MCP1: BioMAP Diversity Plus: KF3CT Assay for Monocyte Chemoattractant Protein 1 (MCP1/CCL2) Biomarker Activity (AID 2283073). The settings on record: primary human keratinocytes with fibroblasts; actives raise or lower the signal. The method in brief: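 Keratinocytes and foreskin fibroblasts were co-cultured, dosed with chemical, and sampled 24 h later. MCP-1 was quantified by ELISA, and the endpoint was analyzed with bidirectional fitting using DMSO as negative control.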

Read-out in assay [3]: Matrix Metallopeptidase 9 (MMP9), MMP9 (gene 4318)
Put plainly: BSK_KF3CT_MMP9: BioMAP Diversity Plus: KF3CT Assay for Matrix Metallopeptidase 9 (MMP9) Biomarker Activity (AID 2283074).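 On AC50: MMP9 protein level quantified by ELISA in the co-culture.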 The settings on record: primary human keratinocytes with fibroblasts; actives raise or lower the signal. The method in brief:
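MMP-9 quantified by ELISA after 24 h chemical treatment of primary human skin keratinocyte/fibroblast co-cultures; gain or loss fitted against DMSO, with parallel SRB staining (0.1% SRB, 560 nm) for overt cytotoxicity.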

Read-out in assay [4]: urokinase plasminogen activator (uPA), PLAU (gene 5328)
In words: BSK_KF3CT_uPA: BioMAP Diversity Plus: KF3CT Assay for urokinase plasminogen activator (uPA) Biomarker Activity (AID 2283075). The settings on record: primary human keratinocytes with fibroblasts; actives raise or lower the signal. The method in brief: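 ELISA read-out of uPA 24 h after dosing human skin keratinocytes co-cultured with foreskin fibroblasts. Signal change fitted both ways relative to DMSO; sulforhodamine B on parallel cultures marks overt cytotoxicity.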

Read-out in assay [5]: CD40, CD40 (gene 958)
In words: BSK_LPS_CD40: BioMAP Diversity Plus: LPS Assay for CD40 Biomarker Activity (AID 2283076). Conditions: primary human HUVEC with PBMC; actives raise or lower the signal. In a few lines:
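CD40 signal, measured by ELISA, is fitted in both directions relative to DMSO vehicle. The system is an LPS-driven human vascular primary co-culture of endothelial cells and PBMC, sampled 24 h after compound addition.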

Read-out in assay [6]: E-selectin (Homo sapiens) (UniProt P16581)
Put plainly: BSK_LPS_Eselectin: BioMAP Diversity Plus: LPS Assay for Eselectin Biomarker Activity (AID 2283077). The settings on record: primary human HUVEC with PBMC; actives raise or lower the signal. In a few lines: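 Signal of E-selectin, detected by ELISA, served as the endpoint; cells were umbilical vein endothelium with PBMC, read 24 h after treatment. DMSO defined baseline, and both increases and decreases were fitted.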

Read-out in assay [7]: Interleukin-8 (IL8), CXCL8 (gene 3576)
Put plainly: BSK_LPS_IL8: BioMAP Diversity Plus: LPS Assay for Interleukin-8 (IL8) Biomarker Activity (AID 2283078). The settings on record: primary human HUVEC with PBMC; actives raise or lower the signal. The method in brief: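 Endothelial cells and PBMC from human donors are co-cultured, treated with chemicals and LPS, then assayed for IL-8 by ELISA after 24 h. Parallel SRB staining (0.1% SRB after 10% TCA fixation, 560 nm) flags cytotoxicity.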

A short description of assay [8]: BSK_LPS_SRB: Viability Assessment in the BioMAP Diversity Plus: LPS Assay (AID 2283079).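 Further: total protein by sulforhodamine B absorbance as a cytotoxicity measure; measured one day after compound addition; fitted in both directions against DMSO so loss or gain of signal counts.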 The settings on record: primary human HUVEC with PBMC. The method in brief:
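Overt cytotoxicity was gauged by sulforhodamine B total-protein staining in a primary human vascular endothelial and mononuclear cell co-culture 24 h post-dosing. Activity was fitted in both directions relative to DMSO.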

Read-out in assay [9]: Interleukin-1 alpha (IL1a), IL1A (gene 3552)
In words: BSK_LPS_IL1a: BioMAP Diversity Plus: LPS Assay for Interleukin-1 alpha (IL1a) Biomarker Activity (AID 2283080). Conditions: primary human HUVEC with PBMC; actives raise or lower the signal. The method in brief: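 Measured: IL-1 alpha via ELISA at 24 h in LPS-activated human umbilical vein endothelium–PBMC co-culture. Baseline: DMSO, bidirectional fitting.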

Read-out in assay [10]: Monocyte Chemoattractant Protein-1 (MCP1), CCL2 (gene 6347)
In words: BSK_LPS_MCP1: BioMAP Diversity Plus: LPS Assay for Monocyte Chemoattractant Protein-1 (MCP1) Biomarker Activity (AID 2283081).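 On AC50: secreted MCP-1 protein quantified by ELISA in culture supernatant.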 Conditions: primary human HUVEC with PBMC; actives raise or lower the signal. The method in brief:
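LPS-stimulated HUVEC/PBMC co-culture; chemical, 24 h; MCP-1 by ELISA; bidirectional fit vs DMSO; cytotoxicity via SRB (0.1% stain, 10% TCA fix, 560 nm) in parallel wells.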

Assay [11] can be described thus: BSK_LPS_PGE2: BioMAP Diversity Plus: LPS Assay for Prostaglandin E2 (PGE2) Biomarker Activity (AID 2283082). The settings on record: primary human HUVEC with PBMC; actives raise or lower the signal. In a few lines: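 PGE2 release measured by ELISA in an LPS-activated co-culture of human umbilical vein endothelial cells and peripheral blood mononuclear cells, read at 24 h post-dosing. DMSO served as baseline for bidirectional curve fitting.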

Read-out in assay [12]: Tissue Factor, F3 (gene 2152)
In words: BSK_LPS_TissueFactor: BioMAP Diversity Plus: LPS Assay for Tissue Factor Biomarker Activity (AID 2283084). The settings on record: primary human HUVEC with PBMC; actives raise or lower the signal. In a few lines:
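In this co-culture system of umbilical vein endothelium with PBMC, stimulated with LPS, cell-surface CD142 is detected by ELISA at 24 h. Endpoint values derive from bidirectional fitting, DMSO serving as baseline.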

Read-out in assay [13]: Tumor necrosis factor (Homo sapiens) (UniProt P01375)
In words: BSK_LPS_TNFa: BioMAP Diversity Plus: LPS Assay for Tumour Necrosis Factor alpha (TNFa) Biomarker Activity (AID 2283085).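 On AC50: TNFa protein level quantified by ELISA in the co-culture.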 Conditions: primary human HUVEC with PBMC; actives raise or lower the signal. The method in brief: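 TNFa was quantified by ELISA in LPS-activated co-cultures of human endothelial cells and PBMC, 24 h post-dosing. Both increases and decreases versus DMSO were fitted.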

Read-out in another assay: CD38, CD38 (gene 952)
Put plainly: BSK_SAg_CD38: BioMAP Diversity Plus: SAg Assay for CD38 Biomarker Activity (AID 2283087). The settings on record: primary human HUVEC with PBMC; actives raise or lower the signal. The method in brief:
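CD38 quantified by ELISA (fluorescence) in a superantigen-activated endothelial cell–PBMC co-culture at 24 h post-dose. Activity fitted in both directions relative to DMSO; parallel SRB and Alamar Blue cytotoxicity read-outs.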

Read-out in assay [14]: CD40, CD40 (gene 958)
In words: BSK_SAg_CD40: BioMAP Diversity Plus: SAg Assay for CD40 Biomarker Activity (AID 2283088). The settings on record: primary human HUVEC with PBMC; actives raise or lower the signal. In a few lines: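 Fluorescence ELISA read-out of CD40 from umbilical vein endothelium plus peripheral blood mononuclear cells, sampled 24 h after dosing. Values come from bidirectional curve fitting with DMSO as baseline.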

Read-out in the next assay: CD69, CD69 (gene 969)
Put plainly: BSK_SAg_CD69: BioMAP Diversity Plus: SAg Assay for CD69 Biomarker Activity (AID 2283089).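 On AC50: cell surface CD69 protein quantified by ELISA with fluorescence detection.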 Conditions: primary human HUVEC with PBMC; actives raise or lower the signal. The method in brief:
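Values derive from bidirectional fitting relative to DMSO vehicle. Cells: umbilical vein endothelium plus peripheral blood mononuclear cells, treated 24 h before fluorescent ELISA for CD69.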

Read-out in assay [15]: Monocyte Chemoattractant Protein-1 (MCP1), CCL2 (gene 6347)
Put plainly: BSK_SAg_MCP1: BioMAP Diversity Plus: SAg Assay for Monocyte Chemoattractant Protein-1 (MCP1) Biomarker Activity (AID 2283090). Conditions: primary human HUVEC with PBMC; actives raise or lower the signal. In a few lines: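 Values derive from bidirectional fitting of ELISA-measured MCP1 against DMSO controls. Readings were taken 24 h after dosing human vascular endothelial cells co-cultured with peripheral blood mononuclear cells under superantigen stimulation.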

Read-out in assay [16]: E-selectin (Homo sapiens) (UniProt P16581)
In words: BSK_SAg_Eselectin: BioMAP Diversity Plus: SAg Assay for Eselectin Biomarker Activity (AID 2283091). The settings on record: primary human HUVEC with PBMC; actives raise or lower the signal. The method in brief: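 Primary human endothelial cells and peripheral blood mononuclear cells were co-cultured and exposed to chemical for 24 hours. E-selectin levels were then quantified by ELISA, with bidirectional curve fitting normalised to DMSO controls.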

Read-out in assay [17]: Macrophage colony-stimulating factor (MCSF), CSF1 (gene 1435)
Put plainly: BSK_LPS_MCSF: BioMAP Diversity Plus: LPS Assay for Macrophage colony-stimulating factor (MCSF) Biomarker Activity (AID 2283083). Conditions: primary human HUVEC with PBMC; actives raise or lower the signal. In a few lines:
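Compound is added to a human vascular primary co-culture of umbilical vein endothelium and blood mononuclear cells. After 24 h, M-CSF is quantified by ELISA. Signal changes are fitted in both directions against DMSO.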

Read-out in assay [18]: Vascular cell adhesion molecule 1 (VCAM1), VCAM1 (gene 7412)
In words: BSK_LPS_VCAM1: BioMAP Diversity Plus: LPS Assay for Vascular cell adhesion molecule 1 (VCAM1) Biomarker Activity (AID 2283086). Conditions: primary human HUVEC with PBMC; actives raise or lower the signal. The method in brief:
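VCAM-1 quantified by ELISA in an LPS-activated co-culture of human endothelial cells and peripheral blood mononuclear cells, read 24 h post-treatment. Fitted in both directions versus DMSO; parallel SRB staining flags overt cytotoxicity.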

This passage reports AC50 and outcome results from PubChem BioAssay (EPA / NIEHS).

Activity calls are given as the source filed them. How the source made its calls: active means hit-call score of the fitted dose curve at least 0.9, where 1 is the maximum; inactive means score below 0.9.

Sequence of E-selectin (Homo sapiens) (P16581 whole entry, looked up): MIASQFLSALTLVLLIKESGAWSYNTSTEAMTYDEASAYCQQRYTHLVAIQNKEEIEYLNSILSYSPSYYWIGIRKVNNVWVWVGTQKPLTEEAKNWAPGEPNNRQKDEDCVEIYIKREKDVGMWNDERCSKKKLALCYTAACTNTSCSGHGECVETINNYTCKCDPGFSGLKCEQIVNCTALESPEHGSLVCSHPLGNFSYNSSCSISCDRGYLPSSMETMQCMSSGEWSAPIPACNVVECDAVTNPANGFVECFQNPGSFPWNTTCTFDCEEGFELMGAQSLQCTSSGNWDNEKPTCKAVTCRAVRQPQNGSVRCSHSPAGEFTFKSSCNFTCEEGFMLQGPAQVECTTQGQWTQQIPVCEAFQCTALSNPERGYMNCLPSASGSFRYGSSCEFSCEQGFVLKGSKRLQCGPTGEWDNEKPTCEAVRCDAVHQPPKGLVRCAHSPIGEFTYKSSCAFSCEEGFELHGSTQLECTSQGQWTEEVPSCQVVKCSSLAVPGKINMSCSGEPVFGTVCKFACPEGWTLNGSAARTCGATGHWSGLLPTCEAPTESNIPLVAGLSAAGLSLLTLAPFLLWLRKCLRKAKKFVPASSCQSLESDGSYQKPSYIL
Sequence of Tumor necrosis factor (Homo sapiens) (P01375 whole entry, looked up): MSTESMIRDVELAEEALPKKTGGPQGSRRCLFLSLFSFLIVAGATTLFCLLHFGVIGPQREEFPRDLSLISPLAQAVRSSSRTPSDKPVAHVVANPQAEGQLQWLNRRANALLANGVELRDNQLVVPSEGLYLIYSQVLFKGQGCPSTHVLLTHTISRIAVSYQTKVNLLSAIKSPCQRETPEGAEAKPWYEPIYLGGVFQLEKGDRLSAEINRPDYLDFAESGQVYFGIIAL

Regarding `Cc1cc(CCN2CCN(c3nsc4ccccc34)CC2)cc2c1NC(=O)CC2(C)C`, the AC50 is 13.2 µM (active) in assay [1]; 28.8 µM (active) in [2]; 16.5 µM (active) in [3]; 13.4 µM (active) in assay [4]; 14.3 µM (active) with CD40, CD40 (gene 958) [5]; 30 µM (active) in assay [6]. Also, the AC50 in assay [7] is 19.5 µM (active); in assay [8], 32.8 µM (active); in [9], 10.3 µM (active); in [10], 26.8 µM (active); in assay [11] it was 5.37 µM (active); in [12] it was 32.8 µM (active). Besides, the half-maximal activity concentration (AC50) in [13] is 8.98 µM (active); with CD38, CD38 (gene 952), 13.4 µM (active); in the assay with CD40, CD40 (gene 958) [14], 14.2 µM (active); with CD69, CD69 (gene 969), 14.4 µM (active); in assay [15], 11.3 µM (active); in assay [16], 11.8 µM (active).

As to `CC(C)(C)c1cccc(C(C)(C)C)c1O`, the AC50 in assay [1] is 36.1 µM (active); in assay [2], 34.4 µM (active); in assay [3], 36.7 µM (active); in assay [4], 39 µM (active). For the same compound, the outcome is “inactive” in the assay with CD40, CD40 (gene 958) [5]; “inactive” in assay [7]; “inactive” in assay [8]; “inactive” in [9]; “inactive” in [10]; “inactive” in [11]. The outcome in assay [17] was “inactive”; in [12], “inactive”; in assay [13], “inactive”; in [18], “inactive”; with CD38, CD38 (gene 952), “inactive”; with CD40, CD40 (gene 958) [14] it was “inactive”. The outcome in the assay with CD69, CD69 (gene 969) is “inactive”; in assay [15] it was “inactive”; in assay [16], “inactive”.

Turning to `Nc1cccc2c(N)cccc12`, the outcome in assay [1] is “inactive”; in assay [2], “inactive”; in assay [3] it was “inactive”; in assay [4] it was “inactive”; with CD40, CD40 (gene 958) [5], “inactive”; in assay [6], “inactive”. For the same compound, the result in assay [7], in assay [8], in assay [9], in [10], in assay [12] and in [13] was inactive. Besides, the outcome in [18] was “inactive”; with CD38, CD38 (gene 952) it was “inactive”; in the assay with CD40, CD40 (gene 958) [14], “inactive”; with CD69, CD69 (gene 969), “inactive”; in assay [15], “inactive”; in [16], “inactive”. In addition, the AC50 in assay [11] is 12.9 µM (active).
